Results on 8 molecules are retold here after ChEMBL document CHEMBL1961873, “Compounds: GSK PKIS; Assays: Nanosyn kinase panel” (2012).

Experiment [1] deals with T1, Inhibitor of nuclear factor kappa-B kinase subunit epsilon (Homo sapiens) (UniProt Q14164).
T1 sequence (whole entry): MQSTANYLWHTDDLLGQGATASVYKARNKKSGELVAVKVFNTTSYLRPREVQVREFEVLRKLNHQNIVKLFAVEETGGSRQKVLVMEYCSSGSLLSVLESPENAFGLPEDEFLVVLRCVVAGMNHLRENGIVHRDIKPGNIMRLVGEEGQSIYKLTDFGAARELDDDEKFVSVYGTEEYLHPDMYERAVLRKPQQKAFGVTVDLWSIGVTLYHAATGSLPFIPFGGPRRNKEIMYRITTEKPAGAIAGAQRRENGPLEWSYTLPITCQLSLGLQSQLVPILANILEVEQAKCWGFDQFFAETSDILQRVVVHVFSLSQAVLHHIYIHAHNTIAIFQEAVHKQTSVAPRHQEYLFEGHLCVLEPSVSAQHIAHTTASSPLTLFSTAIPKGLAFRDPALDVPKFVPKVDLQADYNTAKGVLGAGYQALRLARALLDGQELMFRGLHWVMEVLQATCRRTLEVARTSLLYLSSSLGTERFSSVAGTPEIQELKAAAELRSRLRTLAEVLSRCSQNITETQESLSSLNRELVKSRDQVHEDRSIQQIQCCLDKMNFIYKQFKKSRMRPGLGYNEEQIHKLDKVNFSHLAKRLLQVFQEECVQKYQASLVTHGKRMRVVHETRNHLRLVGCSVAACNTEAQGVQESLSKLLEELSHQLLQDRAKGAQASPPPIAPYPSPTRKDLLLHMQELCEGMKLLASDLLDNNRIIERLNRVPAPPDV
The following applies: at 1 µM.

In experiment [2] the target is T2, Serine/threonine-protein kinase Nek1 (Homo sapiens) (UniProt Q96PY6).
T2 sequence (whole entry): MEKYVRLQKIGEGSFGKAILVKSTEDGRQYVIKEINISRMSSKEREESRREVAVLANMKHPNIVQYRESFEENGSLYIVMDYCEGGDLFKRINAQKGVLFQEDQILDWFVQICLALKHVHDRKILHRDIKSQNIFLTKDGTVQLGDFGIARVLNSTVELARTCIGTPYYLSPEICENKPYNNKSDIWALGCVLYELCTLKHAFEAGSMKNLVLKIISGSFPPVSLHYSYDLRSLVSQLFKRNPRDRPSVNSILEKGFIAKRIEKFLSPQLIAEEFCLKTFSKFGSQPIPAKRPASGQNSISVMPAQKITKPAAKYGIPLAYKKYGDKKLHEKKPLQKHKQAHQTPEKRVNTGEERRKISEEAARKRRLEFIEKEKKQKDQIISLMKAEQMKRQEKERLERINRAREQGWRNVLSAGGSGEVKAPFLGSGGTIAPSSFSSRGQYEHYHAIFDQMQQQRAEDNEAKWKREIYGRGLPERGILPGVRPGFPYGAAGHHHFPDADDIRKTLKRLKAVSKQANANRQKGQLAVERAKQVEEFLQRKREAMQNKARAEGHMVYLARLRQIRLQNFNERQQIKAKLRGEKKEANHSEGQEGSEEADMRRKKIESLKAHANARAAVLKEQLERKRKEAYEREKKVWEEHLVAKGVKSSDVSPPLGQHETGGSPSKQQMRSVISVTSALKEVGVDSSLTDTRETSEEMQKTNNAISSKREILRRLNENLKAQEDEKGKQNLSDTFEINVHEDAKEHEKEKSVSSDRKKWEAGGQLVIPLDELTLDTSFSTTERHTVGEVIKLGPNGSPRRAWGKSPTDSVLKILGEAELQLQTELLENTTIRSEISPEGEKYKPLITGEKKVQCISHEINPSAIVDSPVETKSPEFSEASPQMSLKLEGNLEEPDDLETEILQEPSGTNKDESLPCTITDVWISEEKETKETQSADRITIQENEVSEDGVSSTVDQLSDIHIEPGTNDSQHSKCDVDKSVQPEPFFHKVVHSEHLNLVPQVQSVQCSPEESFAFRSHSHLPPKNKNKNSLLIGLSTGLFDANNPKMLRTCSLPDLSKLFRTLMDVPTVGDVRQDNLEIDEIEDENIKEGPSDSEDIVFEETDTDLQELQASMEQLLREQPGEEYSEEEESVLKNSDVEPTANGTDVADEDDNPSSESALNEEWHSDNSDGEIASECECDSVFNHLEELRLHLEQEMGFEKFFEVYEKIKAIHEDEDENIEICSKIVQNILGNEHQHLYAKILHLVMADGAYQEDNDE
The conditions noted are these: at 0.1 µM.

In experiment [3] the target is T2, Serine/threonine-protein kinase Nek1 (Homo sapiens). The conditions noted are these: at 1 µM.
Experiment [4] concerns the target T3, Serine/threonine-protein kinase Nek2 (Homo sapiens) (UniProt P51955).
T3 sequence (whole entry): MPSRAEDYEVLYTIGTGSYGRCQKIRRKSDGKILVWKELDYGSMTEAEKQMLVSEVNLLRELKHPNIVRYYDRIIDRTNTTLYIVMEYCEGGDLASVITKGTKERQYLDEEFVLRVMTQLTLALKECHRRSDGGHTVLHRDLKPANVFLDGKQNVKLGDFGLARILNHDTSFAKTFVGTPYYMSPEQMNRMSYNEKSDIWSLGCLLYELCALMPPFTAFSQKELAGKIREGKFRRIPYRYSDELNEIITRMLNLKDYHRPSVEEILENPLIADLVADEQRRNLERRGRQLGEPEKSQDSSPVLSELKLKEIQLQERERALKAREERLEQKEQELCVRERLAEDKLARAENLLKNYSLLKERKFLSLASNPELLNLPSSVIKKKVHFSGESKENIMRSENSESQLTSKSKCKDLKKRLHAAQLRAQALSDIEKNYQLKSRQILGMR
The following applies: at 0.1 µM.

For experiment [5], the target named is T3, Serine/threonine-protein kinase Nek2 (Homo sapiens). The conditions noted are these: at 1 µM.
The target in experiment [6] is Serine/threonine-protein kinase Nek6 (Homo sapiens) (UniProt Q9HC98). The following applies: at 0.1 µM.
Chain of Serine/threonine-protein kinase Nek6 (Homo sapiens) (Q9HC98 whole entry): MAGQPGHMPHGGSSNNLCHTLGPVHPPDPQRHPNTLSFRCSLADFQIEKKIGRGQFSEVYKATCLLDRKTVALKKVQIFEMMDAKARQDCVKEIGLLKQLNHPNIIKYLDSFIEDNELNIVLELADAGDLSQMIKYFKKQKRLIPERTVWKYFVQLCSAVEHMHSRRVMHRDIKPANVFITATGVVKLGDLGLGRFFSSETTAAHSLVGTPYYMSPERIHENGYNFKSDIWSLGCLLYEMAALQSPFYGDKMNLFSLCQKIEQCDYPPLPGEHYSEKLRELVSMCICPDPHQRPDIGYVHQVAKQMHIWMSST
For experiment [7] the target is unchanged. The following applies: at 1 µM.
For experiment [8], the target named is Serine/threonine-protein kinase Nek7 (Homo sapiens) (UniProt Q8TDX7). The conditions noted are these: at 0.1 µM.
Chain of Serine/threonine-protein kinase Nek7 (Homo sapiens) (Q8TDX7 whole entry, looked up): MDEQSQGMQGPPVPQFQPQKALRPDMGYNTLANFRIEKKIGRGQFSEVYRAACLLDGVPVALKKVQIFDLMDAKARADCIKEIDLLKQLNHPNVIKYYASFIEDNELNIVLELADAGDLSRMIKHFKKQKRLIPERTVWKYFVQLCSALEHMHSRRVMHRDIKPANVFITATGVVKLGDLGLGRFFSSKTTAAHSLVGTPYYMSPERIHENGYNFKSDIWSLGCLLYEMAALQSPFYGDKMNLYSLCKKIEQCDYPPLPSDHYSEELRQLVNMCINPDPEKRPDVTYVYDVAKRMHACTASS
Experiment [9] has the same target. The following applies: at 1 µM.
Experiment [10] concerns the target T4, Serine/threonine-protein kinase Nek9 (Homo sapiens) (UniProt Q8TD19).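 Note: reported value is the mean percent inhibition of NEK9.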
T4 sequence (whole entry): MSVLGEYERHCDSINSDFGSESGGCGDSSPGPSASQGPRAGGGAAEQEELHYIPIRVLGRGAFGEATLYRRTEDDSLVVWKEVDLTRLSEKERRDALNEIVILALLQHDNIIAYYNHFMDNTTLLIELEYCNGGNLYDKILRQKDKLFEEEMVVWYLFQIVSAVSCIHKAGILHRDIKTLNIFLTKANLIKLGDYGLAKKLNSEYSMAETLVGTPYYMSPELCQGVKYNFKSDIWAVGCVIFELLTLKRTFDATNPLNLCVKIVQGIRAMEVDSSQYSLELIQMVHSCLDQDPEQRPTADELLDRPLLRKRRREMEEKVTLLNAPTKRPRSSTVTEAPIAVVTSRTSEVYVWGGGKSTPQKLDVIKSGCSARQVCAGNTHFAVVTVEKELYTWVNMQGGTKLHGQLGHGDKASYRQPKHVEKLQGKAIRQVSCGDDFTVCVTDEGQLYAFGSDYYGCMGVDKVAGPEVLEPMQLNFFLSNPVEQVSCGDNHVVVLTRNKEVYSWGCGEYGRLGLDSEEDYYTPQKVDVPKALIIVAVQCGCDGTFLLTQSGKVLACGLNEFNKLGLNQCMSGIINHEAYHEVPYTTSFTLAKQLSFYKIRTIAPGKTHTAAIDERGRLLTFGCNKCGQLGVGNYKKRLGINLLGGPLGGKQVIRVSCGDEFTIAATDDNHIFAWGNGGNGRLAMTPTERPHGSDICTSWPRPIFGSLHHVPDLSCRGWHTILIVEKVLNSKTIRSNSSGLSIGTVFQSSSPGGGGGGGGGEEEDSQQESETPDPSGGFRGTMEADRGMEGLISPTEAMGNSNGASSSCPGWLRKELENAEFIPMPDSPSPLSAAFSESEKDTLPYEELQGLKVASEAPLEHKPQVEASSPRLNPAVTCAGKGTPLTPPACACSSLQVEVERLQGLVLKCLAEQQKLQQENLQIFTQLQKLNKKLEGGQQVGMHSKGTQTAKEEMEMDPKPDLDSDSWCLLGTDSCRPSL
The following applies: at 0.1 µM.

The term inhibition denotes the drop in the measured response relative to a control, in per cent. As to `NC(=O)c1cccc(Nc2nccc(Nc3cccc(F)c3)n2)c1`, the inhibition in experiment [1] was determined as 3.29%; in [2], 2.58%; in experiment [3], 5.37%; in [4] it was 3.22%; in [5], 1.09%; in experiment [6], 0.35%. Besides, the inhibition in [7] worked out at 0.89%; in [8], 2.07%; in experiment [9] it was 1.47%; in experiment [10], 8.72%.
For the molecule `COC(=O)Nc1nc2cc(Oc3ccc(NC(=O)Nc4cccc(Br)c4)cc3)ccc2[nH]1`, the inhibition in experiment [1] came to 5.38%; in [2], 2.6%; in [3], 2.19%; in experiment [4], 3.46%; in experiment [5] it was 2.81%; in experiment [6], 3.89%. Moreover, the inhibition in [7] worked out at 3.38%; in [8], 3.11%; in [9], 2.69%; in [10] it was 7.82%.
With `Cc1ccc(O)cc1Nc1ccnc2ccc(S(C)(=O)=O)cc12`, the inhibition in [1] worked out at 6.97%; in experiment [2] it was 2.87%; in [3] it was 5.3%; in [4] it was 5.76%; in [5] it was 4.61%; in experiment [6], 1.23%. Besides, the inhibition in [7] is 4.89%; in experiment [8], 5.32%; in [9] it was 4.35%; in experiment [10], 4.3%.
In the case of `CS(=O)(=O)Nc1cccc(-c2ccc3c(NC(=O)C4CC4)n[nH]c3c2)c1`, the inhibition in [1] was found to be 2.59%; in experiment [2], 0.75%; in experiment [3] it was 1.07%; in experiment [4] it was 1.36%; in experiment [5], 0.27%; in [6] it was 1.36%. Further, the inhibition was -1.38% in [7], 2.34% in experiment [8], 1.08% in experiment [9] and 2.01% in experiment [10].
On to `N#Cc1c(NC(=O)c2ccccc2F)sc2c1CCCC2`, for which the inhibition in [1] is -0.39%; in experiment [2] it was 1.15%; in [3] it was 2.83%; in experiment [4] it was 1.03%; in experiment [5], 3.25%; in [6], -4.29%. Besides, the inhibition in [7] was -1.45%; in experiment [8], -2.18%; in experiment [9], 0.08%; in [10] it was -2.9%.
As for `FC(F)(F)c1ccc(-c2nn3ncccc3c2-c2ccnc(Nc3ccc4c(c3)OCCO4)n2)cc1`, the inhibition was -1.52% in [1]; 4.77% in experiment [2]; 2.05% in experiment [3]; 1.11% in experiment [4]; 1.32% in [5]; -1.63% in experiment [6]. Moreover, the inhibition is 1.37% in experiment [7], -5.04% in experiment [8], -5.62% in [9] and -5.79% in experiment [10].
`ON=C1CCc2cc(-c3nc(C4CCNCC4)[nH]c3-c3ccncc3)ccc21`: the inhibition in experiment [1] is 2.68%; in experiment [2], 0.37%; in experiment [3], -0.17%; in experiment [4], 0.86%; in [5], 1.18%; in experiment [6] it was -0.82%. The inhibition in experiment [7] was -3.55%; in [8], 2.03%; in [9], 0.72%; in experiment [10] it was 4.01%.
Take `c1ccc(Nc2ncc(-c3ccccc3)o2)cc1`: the inhibition worked out at 8.49% in experiment [1]; 2.71% in experiment [2]; 2.57% in experiment [3]; 5.93% in experiment [4]; 0.59% in experiment [5]; 1.04% in [6]. Moreover, the inhibition came to 0.47% in experiment [7], 3.1% in experiment [8], 9.54% in [9] and 12.2% in experiment [10].
